# ChEMBL document CHEMBL1961873, “Compounds: GSK PKIS; Assays: Nanosyn kinase panel” (2012)
# Columns and labels:
# [1] = molecular target: Death-associated protein kinase 1 (Homo sapiens) (UniProt P53355); conditions: at 1 µM;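 note: each value is a mean inhibition figure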
# [2] = molecular target: T1, Serine/threonine-protein kinase DCLK2 (Homo sapiens) (UniProt Q8N568); conditions: at 0.1 µM
# T1 sequence (whole entry): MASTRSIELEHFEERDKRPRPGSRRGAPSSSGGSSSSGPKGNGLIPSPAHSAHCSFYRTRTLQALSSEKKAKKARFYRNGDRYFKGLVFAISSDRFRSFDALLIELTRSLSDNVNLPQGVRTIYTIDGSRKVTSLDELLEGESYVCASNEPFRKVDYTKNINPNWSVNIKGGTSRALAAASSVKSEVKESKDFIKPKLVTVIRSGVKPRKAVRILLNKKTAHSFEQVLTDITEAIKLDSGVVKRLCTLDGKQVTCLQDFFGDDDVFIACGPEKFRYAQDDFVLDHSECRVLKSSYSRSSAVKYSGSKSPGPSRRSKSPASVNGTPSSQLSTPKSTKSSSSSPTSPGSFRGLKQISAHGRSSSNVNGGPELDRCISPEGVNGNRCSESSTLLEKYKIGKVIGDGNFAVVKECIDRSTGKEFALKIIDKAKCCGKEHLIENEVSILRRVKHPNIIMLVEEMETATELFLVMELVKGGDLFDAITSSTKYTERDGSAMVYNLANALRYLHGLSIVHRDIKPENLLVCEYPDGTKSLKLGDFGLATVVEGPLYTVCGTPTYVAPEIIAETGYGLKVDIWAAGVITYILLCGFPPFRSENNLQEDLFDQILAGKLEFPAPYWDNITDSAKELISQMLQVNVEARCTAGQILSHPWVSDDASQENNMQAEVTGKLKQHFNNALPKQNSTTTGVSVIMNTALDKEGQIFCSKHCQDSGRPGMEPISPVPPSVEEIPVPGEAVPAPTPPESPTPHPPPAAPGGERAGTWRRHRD
# [3] = molecular target: T1, Serine/threonine-protein kinase DCLK2 (Homo sapiens); conditions: at 1 µM
# [4] = molecular target: MAP kinase-activated protein kinase 2 (Homo sapiens) (UniProt P49137); conditions: at 0.1 µM
# MAP kinase-activated protein kinase 2 (Homo sapiens), sequence (P49137 whole entry, looked up): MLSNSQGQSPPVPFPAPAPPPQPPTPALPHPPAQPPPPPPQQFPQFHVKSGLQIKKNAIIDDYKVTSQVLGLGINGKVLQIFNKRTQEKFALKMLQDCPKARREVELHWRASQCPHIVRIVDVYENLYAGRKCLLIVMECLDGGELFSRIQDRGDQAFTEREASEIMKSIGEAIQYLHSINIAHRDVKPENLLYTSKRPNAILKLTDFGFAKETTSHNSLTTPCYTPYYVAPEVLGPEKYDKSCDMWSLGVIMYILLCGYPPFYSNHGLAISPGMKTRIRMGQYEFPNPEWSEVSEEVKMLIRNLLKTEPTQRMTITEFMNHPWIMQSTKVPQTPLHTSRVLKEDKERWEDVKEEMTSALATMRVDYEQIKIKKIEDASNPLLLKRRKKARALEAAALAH
# [5] = molecular target: MAP kinase-activated protein kinase 2 (Homo sapiens) (UniProt P49137); conditions: at 1 µM
# [6] = molecular target: MAP kinase-activated protein kinase 3 (Homo sapiens) (UniProt Q16644); conditions: at 0.1 µM
# MAP kinase-activated protein kinase 3 (Homo sapiens), sequence (Q16644 whole entry, looked up): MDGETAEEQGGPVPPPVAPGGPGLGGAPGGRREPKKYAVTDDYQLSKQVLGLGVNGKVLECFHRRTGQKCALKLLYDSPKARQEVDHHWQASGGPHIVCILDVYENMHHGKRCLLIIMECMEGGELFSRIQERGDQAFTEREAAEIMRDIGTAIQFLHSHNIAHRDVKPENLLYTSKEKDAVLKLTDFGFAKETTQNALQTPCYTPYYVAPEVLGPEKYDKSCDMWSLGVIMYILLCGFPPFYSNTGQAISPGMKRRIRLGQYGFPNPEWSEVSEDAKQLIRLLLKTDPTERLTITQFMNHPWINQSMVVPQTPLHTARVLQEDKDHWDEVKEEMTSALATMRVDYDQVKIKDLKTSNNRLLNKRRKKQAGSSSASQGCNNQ
# [7] = molecular target: MAP kinase-activated protein kinase 3 (Homo sapiens) (UniProt Q16644); conditions: at 1 µM
# [8] = molecular target: Serine/threonine-protein kinase MARK1 (Homo sapiens) (UniProt Q9P0L2); conditions: at 0.1 µM
# Serine/threonine-protein kinase MARK1 (Homo sapiens), sequence (Q9P0L2 whole entry, looked up): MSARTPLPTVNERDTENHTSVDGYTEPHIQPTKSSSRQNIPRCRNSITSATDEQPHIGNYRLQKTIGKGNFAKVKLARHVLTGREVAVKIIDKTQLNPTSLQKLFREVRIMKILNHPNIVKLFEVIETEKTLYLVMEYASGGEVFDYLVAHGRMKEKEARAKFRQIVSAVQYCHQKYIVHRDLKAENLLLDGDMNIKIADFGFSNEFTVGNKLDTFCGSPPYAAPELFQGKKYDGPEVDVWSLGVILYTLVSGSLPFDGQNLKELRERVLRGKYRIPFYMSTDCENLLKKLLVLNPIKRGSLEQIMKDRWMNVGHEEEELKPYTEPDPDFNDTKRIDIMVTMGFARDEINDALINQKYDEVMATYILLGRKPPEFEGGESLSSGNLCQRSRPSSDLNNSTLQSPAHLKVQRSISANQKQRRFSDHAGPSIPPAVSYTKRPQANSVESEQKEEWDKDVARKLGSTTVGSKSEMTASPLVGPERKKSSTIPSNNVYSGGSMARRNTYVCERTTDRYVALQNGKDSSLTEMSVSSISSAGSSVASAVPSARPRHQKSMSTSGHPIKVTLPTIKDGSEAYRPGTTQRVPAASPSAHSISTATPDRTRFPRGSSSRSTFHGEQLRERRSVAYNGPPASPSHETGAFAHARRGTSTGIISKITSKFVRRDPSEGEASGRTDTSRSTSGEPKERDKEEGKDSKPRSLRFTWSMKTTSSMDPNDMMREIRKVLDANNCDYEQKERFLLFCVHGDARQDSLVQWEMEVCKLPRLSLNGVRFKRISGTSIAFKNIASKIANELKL
# [9] = molecular target: Serine/threonine-protein kinase MARK1 (Homo sapiens) (UniProt Q9P0L2); conditions: at 1 µM
# [10] = molecular target: MAP/microtubule affinity-regulating kinase 3 (Homo sapiens) (UniProt P27448); conditions: at 0.1 µM
# MAP/microtubule affinity-regulating kinase 3 (Homo sapiens), sequence (P27448 whole entry, looked up): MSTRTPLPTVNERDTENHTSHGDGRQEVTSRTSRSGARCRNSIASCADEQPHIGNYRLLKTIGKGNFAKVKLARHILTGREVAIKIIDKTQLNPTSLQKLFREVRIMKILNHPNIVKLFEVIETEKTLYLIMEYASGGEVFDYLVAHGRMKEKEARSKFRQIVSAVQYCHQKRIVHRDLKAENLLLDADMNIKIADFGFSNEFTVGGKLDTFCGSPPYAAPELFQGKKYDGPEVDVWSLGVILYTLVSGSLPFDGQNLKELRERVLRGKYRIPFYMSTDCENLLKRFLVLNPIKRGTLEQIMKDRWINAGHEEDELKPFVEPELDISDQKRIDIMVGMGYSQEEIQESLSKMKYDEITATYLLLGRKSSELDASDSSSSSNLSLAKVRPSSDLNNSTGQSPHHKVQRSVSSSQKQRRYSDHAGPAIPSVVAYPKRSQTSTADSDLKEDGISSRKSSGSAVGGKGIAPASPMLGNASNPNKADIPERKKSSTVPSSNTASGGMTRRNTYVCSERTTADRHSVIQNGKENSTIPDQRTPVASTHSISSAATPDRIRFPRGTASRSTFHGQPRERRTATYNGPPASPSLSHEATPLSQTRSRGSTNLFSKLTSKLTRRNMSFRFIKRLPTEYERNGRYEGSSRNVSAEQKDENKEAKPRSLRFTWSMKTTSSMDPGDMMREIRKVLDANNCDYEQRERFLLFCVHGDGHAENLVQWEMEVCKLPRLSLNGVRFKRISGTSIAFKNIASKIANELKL
# [11] = molecular target: MAP/microtubule affinity-regulating kinase 3 (Homo sapiens) (UniProt P27448); conditions: at 1 µM
# [12] = molecular target: T2, MAP/microtubule affinity-regulating kinase 4 (Homo sapiens) (UniProt Q96L34); conditions: at 0.1 µM
# T2 sequence (whole entry): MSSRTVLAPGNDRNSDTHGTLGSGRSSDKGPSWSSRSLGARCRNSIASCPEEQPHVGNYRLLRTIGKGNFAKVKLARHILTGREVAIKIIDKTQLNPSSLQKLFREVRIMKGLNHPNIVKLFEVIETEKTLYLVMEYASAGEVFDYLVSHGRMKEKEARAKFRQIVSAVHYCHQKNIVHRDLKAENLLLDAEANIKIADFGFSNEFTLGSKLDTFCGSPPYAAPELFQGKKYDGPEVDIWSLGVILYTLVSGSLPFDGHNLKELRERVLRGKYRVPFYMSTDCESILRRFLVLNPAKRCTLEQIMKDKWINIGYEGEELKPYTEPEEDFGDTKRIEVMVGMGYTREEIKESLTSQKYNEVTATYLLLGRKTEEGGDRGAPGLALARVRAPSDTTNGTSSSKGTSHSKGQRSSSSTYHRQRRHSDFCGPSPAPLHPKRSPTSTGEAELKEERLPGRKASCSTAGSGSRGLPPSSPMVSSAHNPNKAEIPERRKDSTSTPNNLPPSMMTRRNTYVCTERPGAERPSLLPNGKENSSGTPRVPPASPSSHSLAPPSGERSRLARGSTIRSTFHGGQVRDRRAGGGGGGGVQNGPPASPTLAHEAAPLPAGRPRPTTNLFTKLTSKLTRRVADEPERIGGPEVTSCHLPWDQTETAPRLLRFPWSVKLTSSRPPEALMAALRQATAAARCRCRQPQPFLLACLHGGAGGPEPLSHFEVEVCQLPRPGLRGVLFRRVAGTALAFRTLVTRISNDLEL
# [13] = molecular target: T2, MAP/microtubule affinity-regulating kinase 4 (Homo sapiens); conditions: at 1 µM
# [14] = molecular target: Maternal embryonic leucine zipper kinase (Homo sapiens) (UniProt Q14680); conditions: at 0.1 µM
# Maternal embryonic leucine zipper kinase (Homo sapiens), sequence (Q14680 whole entry, looked up): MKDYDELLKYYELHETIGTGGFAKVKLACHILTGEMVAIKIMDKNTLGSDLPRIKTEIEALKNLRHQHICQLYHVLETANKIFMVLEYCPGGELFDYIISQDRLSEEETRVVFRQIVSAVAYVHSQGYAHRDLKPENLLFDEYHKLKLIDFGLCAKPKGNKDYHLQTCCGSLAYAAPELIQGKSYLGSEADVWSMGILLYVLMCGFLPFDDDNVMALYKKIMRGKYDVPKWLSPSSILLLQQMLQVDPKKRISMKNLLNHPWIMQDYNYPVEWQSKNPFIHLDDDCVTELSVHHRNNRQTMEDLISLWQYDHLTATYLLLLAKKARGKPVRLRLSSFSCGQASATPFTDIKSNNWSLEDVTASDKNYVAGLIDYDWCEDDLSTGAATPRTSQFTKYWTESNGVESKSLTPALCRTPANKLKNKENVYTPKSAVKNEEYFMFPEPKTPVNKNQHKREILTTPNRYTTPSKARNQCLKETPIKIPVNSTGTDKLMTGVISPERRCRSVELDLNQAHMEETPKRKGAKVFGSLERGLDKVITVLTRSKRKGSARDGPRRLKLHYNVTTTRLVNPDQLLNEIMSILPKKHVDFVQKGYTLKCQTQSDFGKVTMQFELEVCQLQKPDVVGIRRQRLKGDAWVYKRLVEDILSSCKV
# [15] = molecular target: Maternal embryonic leucine zipper kinase (Homo sapiens) (UniProt Q14680); conditions: at 1 µM
# [16] = molecular target: MAP kinase-interacting serine/threonine-protein kinase 1 (Homo sapiens) (UniProt Q9BUB5); conditions: at 0.1 µM
# [17] = molecular target: MAP kinase-interacting serine/threonine-protein kinase 1 (Homo sapiens) (UniProt Q9BUB5); conditions: at 1 µM
# [18] = molecular target: MAP kinase-interacting serine/threonine-protein kinase 2 (Homo sapiens) (UniProt Q9HBH9); conditions: at 0.1 µM
# MAP kinase-interacting serine/threonine-protein kinase 2 (Homo sapiens), sequence (Q9HBH9 whole entry, looked up): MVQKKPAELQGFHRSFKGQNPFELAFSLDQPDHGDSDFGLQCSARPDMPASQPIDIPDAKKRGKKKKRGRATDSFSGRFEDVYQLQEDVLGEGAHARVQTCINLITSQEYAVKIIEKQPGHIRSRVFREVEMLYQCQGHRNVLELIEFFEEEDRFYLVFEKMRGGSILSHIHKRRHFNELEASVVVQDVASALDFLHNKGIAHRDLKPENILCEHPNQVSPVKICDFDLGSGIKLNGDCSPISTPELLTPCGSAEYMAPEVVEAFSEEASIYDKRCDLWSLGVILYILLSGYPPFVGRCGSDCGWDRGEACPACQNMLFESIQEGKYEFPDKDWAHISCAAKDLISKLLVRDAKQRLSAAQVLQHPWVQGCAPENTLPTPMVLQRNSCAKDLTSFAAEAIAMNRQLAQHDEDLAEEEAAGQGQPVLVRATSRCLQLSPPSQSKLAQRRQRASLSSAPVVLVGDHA
# [19] = molecular target: MAP kinase-interacting serine/threonine-protein kinase 2 (Homo sapiens) (UniProt Q9HBH9); conditions: at 1 µM
# [20] = molecular target: Serine/threonine-protein kinase MARK2 (Homo sapiens) (UniProt Q7KZI7); conditions: at 0.1 µM;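 note: mean percent inhibition of PAR-1Balpha kinase activity, reported from the GSK PKIS screen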
# Death-associated protein kinase 1 (Homo sapiens), sequence (P53355 whole entry, looked up): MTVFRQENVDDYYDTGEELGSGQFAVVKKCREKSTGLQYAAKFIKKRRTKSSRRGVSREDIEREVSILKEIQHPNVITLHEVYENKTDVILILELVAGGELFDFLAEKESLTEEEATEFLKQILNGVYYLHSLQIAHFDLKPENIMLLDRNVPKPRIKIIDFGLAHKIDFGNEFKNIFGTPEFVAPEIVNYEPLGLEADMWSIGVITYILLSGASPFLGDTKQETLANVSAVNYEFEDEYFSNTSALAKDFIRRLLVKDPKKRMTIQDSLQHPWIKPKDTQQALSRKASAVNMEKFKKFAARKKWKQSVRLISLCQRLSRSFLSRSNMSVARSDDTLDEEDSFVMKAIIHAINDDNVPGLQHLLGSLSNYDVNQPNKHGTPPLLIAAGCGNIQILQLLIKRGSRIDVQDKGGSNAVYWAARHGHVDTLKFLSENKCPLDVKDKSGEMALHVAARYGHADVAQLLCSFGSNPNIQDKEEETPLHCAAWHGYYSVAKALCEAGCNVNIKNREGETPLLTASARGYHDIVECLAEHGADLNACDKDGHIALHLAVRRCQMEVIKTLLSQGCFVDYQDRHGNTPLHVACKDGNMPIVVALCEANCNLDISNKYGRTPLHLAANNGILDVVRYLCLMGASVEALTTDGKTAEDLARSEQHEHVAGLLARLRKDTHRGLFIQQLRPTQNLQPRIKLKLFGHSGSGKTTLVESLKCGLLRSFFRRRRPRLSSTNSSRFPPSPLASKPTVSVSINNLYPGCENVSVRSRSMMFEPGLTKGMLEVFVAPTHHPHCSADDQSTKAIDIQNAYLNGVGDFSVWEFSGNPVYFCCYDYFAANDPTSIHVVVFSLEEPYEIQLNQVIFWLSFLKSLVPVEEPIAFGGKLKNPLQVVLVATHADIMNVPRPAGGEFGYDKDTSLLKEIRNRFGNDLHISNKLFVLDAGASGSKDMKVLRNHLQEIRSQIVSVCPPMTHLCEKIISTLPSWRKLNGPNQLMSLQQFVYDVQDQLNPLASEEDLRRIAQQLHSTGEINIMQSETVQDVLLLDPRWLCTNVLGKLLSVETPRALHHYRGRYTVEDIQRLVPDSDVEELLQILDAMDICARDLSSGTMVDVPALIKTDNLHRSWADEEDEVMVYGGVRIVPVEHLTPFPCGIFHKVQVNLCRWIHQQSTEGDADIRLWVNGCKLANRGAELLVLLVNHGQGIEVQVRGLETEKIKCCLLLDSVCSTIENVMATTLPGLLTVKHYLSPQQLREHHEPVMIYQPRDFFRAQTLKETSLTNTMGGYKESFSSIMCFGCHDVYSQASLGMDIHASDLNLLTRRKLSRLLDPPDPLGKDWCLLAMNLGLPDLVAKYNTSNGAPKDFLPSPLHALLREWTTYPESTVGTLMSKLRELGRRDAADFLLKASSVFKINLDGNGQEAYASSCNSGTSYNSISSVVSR
SMILES,inhibition [1] [%],inhibition [2] [%],inhibition [3] [%],inhibition [4] [%],inhibition [5] [%],inhibition [6] [%],inhibition [7] [%],inhibition [8] [%],inhibition [9] [%],inhibition [10] [%],inhibition [11] [%],inhibition [12] [%],inhibition [13] [%],inhibition [14] [%],inhibition [15] [%],inhibition [16] [%],inhibition [17] [%],inhibition [18] [%],inhibition [19] [%],inhibition [20] [%]
OCc1ccc(-c2nc(-c3ccccn3)c(-c3ccc4c(c3)OCO4)[nH]2)cc1,6.09,2.19,2.76,1.95,1.87,3.91,6.87,4.66,4.32,4.6,4.42,1.75,2.19,6.02,4.4,2.65,2.54,0.41,0.09,1.8
NS(=O)(=O)c1cccc(Nc2cc(-c3ccc(F)cc3)n[nH]2)c1,11.9,0.71,-0.18,4.39,4.71,9.87,9.68,3.98,17.5,5.25,19,3.62,20.2,0.82,4.1,2.78,10.7,3.32,13,1.43
CCS(=O)(=O)c1ccc(OC)c(Nc2nccc(N(C)c3ccc4c(C)n[nH]c4c3)n2)c1,4.98,-0.1,2.14,2.62,1.63,3.91,6.4,2.93,3.99,3.81,3.79,2.78,3.51,3.25,6.92,3.05,3.58,0.35,3.48,0.55
COc1cccc(-n2ncc3c(N/N=C/c4ccc(C)cc4)ncnc32)c1,-4.37,0.26,2.82,-0.94,0.98,-0.57,-0.87,3.16,6.21,2.69,6.9,2.42,5.11,5.47,12.6,4.37,9.69,3.79,11.2,2.05
CC(C)c1ccc(Nc2nccc(-c3cnn4ncccc34)n2)cc1,-2.33,0.5,-1.7,0.86,0.39,3.55,6.14,0.51,4.24,2.56,3.95,0.24,2.61,5.96,26.3,3.64,11.8,2.64,15.2,-1.19
CN(C)c1cc2c(Nc3ccc4c(cnn4Cc4ccccc4)c3)ncnc2cn1,4,0.57,-0.18,1.53,1.29,2.73,2.81,2.96,3.22,0.52,-0.35,1.14,1.04,2.68,2.1,3.47,19.4,3.73,23,0.19
O=S(=O)(CCOCc1ccc(-c2ccc3ncnc(Nc4ccc(OCc5cccc(F)c5)c(Cl)c4)c3c2)o1)c1ccccc1,0.71,-0.21,1.2,0.69,0.79,-0.36,2.16,-0.2,2.87,0.76,1.33,1.36,3.69,3.07,7.12,1.49,4.07,-0.55,4.88,-0.42
NS(=O)(=O)c1ccc(N/N=C2\C(=O)Nc3ccc(Cl)cc32)cc1,-3.71,0.73,1,-0.88,-0.73,-2.03,-2.76,3.26,11.4,4.4,13.2,2.09,11.2,3.75,8.5,2.08,10.1,1.59,5.65,0.41
COc1cc(Nc2nccc(-c3cnn4ncccc34)n2)cc(OC)c1,1.26,4.84,-3.23,0.26,0.15,0.44,0.56,4.67,32.3,6.88,34.1,3.44,22.1,7.1,43.9,1.97,10.2,3.13,17.2,2.81
CCn1c(-c2nonc2N)nc2c(C#CC(C)(C)O)nc(OCCNC)cc21,-0.74,-0.8,-0.85,1.85,2.88,2.43,3.56,1.55,10.3,0.62,11.6,2.05,7.52,17.5,81.1,1.63,3.44,0.5,1.12,1.74
CC(C)c1ccc2c(c1)NC(=O)/C2=N/Nc1ccc(S(N)(=O)=O)cc1,-1.66,-1.85,-0.66,-1.01,-0.9,-0.68,-1.45,-0.84,0.9,-3.67,-2.09,-0.86,0.13,0.88,0.52,1.43,2.29,0.22,2.57,-1.41
Nc1ccc(C#Cc2cncnc2Nc2ccc(OCc3cccc(F)c3)c(Cl)c2)cc1,1.54,-0.36,-0.03,2.17,0.48,4.18,4.4,2.19,3.58,2.93,2.52,2.36,1.95,2.97,1.48,2.04,10.7,0.63,7.26,-0.22
Nc1nccc(-c2c(-c3ccc(F)cc3)ncn2CCCN2CCOCC2)n1,5.9,2.38,-0.25,2.78,2.33,9.94,23.5,3.81,6.99,2.18,8.72,1.4,1.82,9.7,2.83,2.6,7.69,1.53,0.94,3.08
c1ccc(Cc2nc3ccc(Nc4ncnc5ccccc45)cc3[nH]2)cc1,5.17,-0.21,1.02,1.39,1.85,3.82,4.05,1.85,6.13,1.67,3.72,0.9,2.17,0.16,7.57,2.13,5.06,1.25,5.19,0.28
